Holding throughout (assay): NCI-60 one-dose screen, 48 h (100 = growth as untreated, 0 = no growth, -100 = all killed)
Common to all, as to details: 10 µM unless noted

The test system of experiment [1] is SR leukemia.
The subject of experiment [2] is RPMI-8226 leukemia.
The test system of experiment [3] is OVCAR-8 ovarian.
Experiment [4] concerns OVCAR-5 ovarian.
For experiment [5], the system named is OVCAR-4 ovarian.
Experiment [6] has as its system SK-OV-3 ovarian.
The test system of experiment [7] is IGROV1 ovarian.
The subject of experiment [8] is OVCAR-3 ovarian.
Experiment [9] relates to HS 578T breast.
Experiment [10] concerns NCI/ADR-RES ovarian.
The test system of experiment [11] is T-47D breast.
Experiment [12] has as its system BT-549 breast.
The subject of experiment [13] is MDA-MB-435 melanoma.
Experiment [14] relates to SW-620 colon.
In experiment [15] the test system is MCF7 breast.
The test system of experiment [16] is HCT-116 colon.
The test system of experiment [17] is HCC-2998 colon.
For experiment [18], the system named is KM12 colon.

The structures appear in SMILES notation. Compounds without any hit were thinned out: in the full panel of roughly 83,000, 20% have a hit.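 Single-concentration screen, 48 h exposure, 96-well plates. Endpoint: percent growth. Below 10 = active.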 Unmarked numbers belong to inactive results. Active and inactive are the calls of the source.

Consider `OCCS`, for which the growth in experiment [1] is 90.5%; in [2], 104%; in experiment [3] it was 103%; in [4] it was 104%; in experiment [5], 101%; in experiment [6], 101%. The growth in experiment [7] is 110%; in experiment [8], 105%; in experiment [9] it was 106%; in experiment [10] it was 102%; in experiment [11] it was 92.8%; in [12], 134%. The growth in experiment [13] is 105%; in [14], 109%; in experiment [15], 94.1%; in experiment [16] it was 103%; in [17], 93.9%; in [18] it was 103%.

Regarding `O=[N+]([O-])c1ccc(NC(c2ccccc2)c2ccc3cccnc3c2O)cc1` (stereo not drawn), the growth in experiment [1] was 6.12% (active); in experiment [2] it was 22%; in experiment [3], 17%; in [4], 58.9%; in experiment [5], 22.2%; in experiment [6] it was 34.9%. The growth in [7] is 10.9%; in [8] it was 30.7%; in [9], 35.6%; in experiment [10], 11.7%; in experiment [11], 37.2%; in experiment [12], 39%. For the same compound, the growth in [13] is 32.8%; in experiment [14], 23.9%; in [15], 17.3%; in [16], 28%; in experiment [17] it was 29.8%; in [18], 28%.

For `N=c1sc2ccccc2n1CC(=O)O`, the growth is 106% in [1]; 93.7% in [2]; 4.81% (active) in experiment [3]; 110% in experiment [4]; 115% in experiment [5]; 106% in experiment [6]. Moreover, the growth in experiment [7] is 107%; in experiment [8], 114%; in [9] it was 92%; in experiment [10], 108%; in experiment [11] it was 95.8%; in [12], 99.2%. Moreover, the growth was 113% in [13]; 103% in [14]; 99% in experiment [15]; 95.7% in experiment [16]; 108% in experiment [17]; 106% in [18].

In the case of `O=COCCCc1ccccc1`, the growth in [1] is 117%; in [2], 102%; in experiment [3], 99.2%; in experiment [4], 105%; in [5], 120%; in experiment [6], 98.1%. The growth in experiment [7] was 104%; in experiment [8], 109%; in experiment [9], 96.6%; in [10] it was 108%; in [11] it was 92.7%; in experiment [12], 104%. Besides, the growth in experiment [13] is 110%; in experiment [14] it was 103%; in experiment [15] it was 105%; in [16], 96.1%; in experiment [17], 121%; in experiment [18], 109%.

For `Nc1nc(-c2ccccn2)cc(-c2cc(-c3ccccn3)nc(N)n2)n1`, the growth in experiment [1] was 92%; in [2] it was 111%; in experiment [3], 106%; in experiment [4] it was 109%; in [5] it was 105%; in [6], 119%. In addition, the growth in experiment [7] is 108%; in experiment [8], 110%; in experiment [9] it was 127%; in [10] it was 107%; in experiment [11], 109%; in experiment [12], 117%. Moreover, the growth was 119% in experiment [13]; 133% in experiment [14]; 92.2% in [15]; 111% in experiment [16]; 104% in experiment [17]; 107% in experiment [18].

Take `COC(=O)C(Cc1cn(C(C)=O)c2ccccc12)P(=O)(OC)OC` (stereo not drawn): the growth in experiment [1] was 94.6%; in [2], 101%; in experiment [3] it was 106%; in [4], 103%; in experiment [5] it was 87%; in [6], 113%. Further, the growth was 113% in experiment [7]; 106% in experiment [8]; 94.2% in [9]; 95.3% in experiment [10]; 105% in experiment [11]; 105% in experiment [12]. Further, the growth is 99.5% in [13]; 99.5% in [14]; 101% in experiment [15]; 96.4% in experiment [16]; 103% in [17]; 99.2% in experiment [18].
